# The campaign covered roughly 340,000 compounds. About 2,500 (0.74%) were called active.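 Rule for the calls: active = inhibition above about 55% (limit read from the data); inactive = the rest.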 The list comes from a sample in which actives are over-represented; it also holds similar structures and randomly drawn compounds.
# Experiment: Gli-Sufu pathway antagonists, primary screen, luciferase luminescence, Sufu-KO-LIGHT cells, uHTS (AID 588413);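 note: 0% = DMSO-treated cells and 100% = wells with medium but no cells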
# Conditions: Sufu-KO-LIGHT fibroblasts, Gli luciferase reporter luminescence; at 5 µM; active compounds read high
row,Compound,inhibition
1,O=C(C1CCCO1)N1CCN(C(=S)NC2CC2)CC1 (centres undefined),-11.3% (inactive)
2,COCCn1cnnc1SCC(=O)Nc1cccc(S(=O)(=O)N2CCCCC2)c1,-21.3% (inactive)
3,CC(C)c1ccc(S(=O)(=O)N2CCN(C(=O)c3ccc(N4CCCC4)c([N+](=O)[O-])c3)CC2)cc1,-1.24% (inactive)
4,COc1ccccc1N(CC(=O)Nc1ccccc1C(=O)N1CCCC1)S(C)(=O)=O,-5.37% (inactive)
5,c1ccc(C(c2ccccc2)N2CCN(Cc3nnnn3C3CCCCC3)CC2)cc1,-7.75% (inactive)
6,O=C(C(c1ccccc1)c1ccccc1)N1CCN(CC(O)COc2ccccc2)CC1 (centres undefined),3.62% (inactive)
7,COc1cc(-c2nc(S(=O)(=O)c3ccc(Cl)cc3)c(N(C)C)o2)cc(OC)c1OC,7.51% (inactive)
8,CC[C@]12c3[nH]c4ccc(OC)cc4c3CCN1C(=O)C(CC(=O)NCc1ccco1)C[C@@H]2C(=O)N1CCN(C(=O)C2CC2)CC1 (some centres undefined),-2.82% (inactive)
9,Cc1cc([N+](=O)[O-])c(-c2ccc(/C=N/n3cnnc3)o2)cc1Cl,95.2% (active)
10,COc1ccc(C2=Nn3c(nnc3-c3ccccc3OC)SC2)cc1OC1CCCC1,67.1% (active)
11,O=C1/C(=C/c2ccc(F)cc2)SC(=S)N1NS(=O)(=O)c1ccccc1,59.1% (active)
12,Cc1ccc(S(=O)(=O)c2cc3c(=O)n4cccc(C)c4nc3n(CCc3ccccc3)c2=N)cc1C,1.35% (inactive)
13,COc1cc(C)cc(CN2CCC(Cc3ccccc3)CC2)c1O,15.5% (inactive)
14,c1ccc2c(c1)CSc1sccc1C2=C1CCNCC1,28.4% (inactive)
15,OC(c1ccc(Cl)cc1)C(CN1CCOCC1)c1ccccc1 (centres undefined),-27.6% (inactive)
16,O=C1CCCCN1CCCC(=O)N1CCCC(Nc2ccc(F)cc2)C1 (centres undefined),45.4% (inactive)
17,CCc1c(C)nc2cc(C)[nH]n2c1=O,75% (active)
18,Cc1cccc(C(=O)OCC(=O)Nc2sc3c(c2C#N)CCC3)c1,-6.89% (inactive)
19,Cc1ccc(S(=O)(=O)N(C)C)cc1NC(=O)c1ccc(-n2cncn2)c([N+](=O)[O-])c1,5.99% (inactive)
20,CCOC(=O)C1=C(C)c2ccccc2OC1(C)C(=O)OCC (centres undefined),-1.26% (inactive)
21,CC(C)(C)OC(=O)C[C@H]1C/C=C\C[C@@H](CC(=O)N[C@H](CO)Cc2ccccc2)C(=O)NC[C@@H](c2ccccc2)OC1=O,4.33% (inactive)
22,Cc1ccc(C)c(OCC(=O)NNC(=O)C2CCC2)c1,3% (inactive)
23,Cn1c(=O)c2c(nc(NCCc3ccccc3)n2Cc2ccccc2)n(C)c1=O,62.7% (active)
24,CC(=O)Nc1ccc(S(=O)(=O)N(C)c2nc3ccccc3nc2Cl)cc1,1.9% (inactive)

row,Compound,inhibition
1,Cn1c(=O)c2c(nc(NCc3ccccc3)n2CC(N)=O)n(C)c1=O,0.59% (inactive)
2,Cc1ccc(C(=O)Nc2sc(Cc3ccc4c(c3)OCO4)c(C)c2C(N)=O)cc1,-1.06% (inactive)
3,CC(C)(C)c1ccc(OC2=CS(=O)(=O)c3ccccc32)cc1,-36.6% (inactive)
4,COCCCN(C(=O)CSCc1ccc(C)cc1)c1c(N)n(Cc2ccccc2)c(=O)[nH]c1=O,-6.23% (inactive)
5,COCCn1c(C)cc(C(=O)COC(=O)/C=C/c2cccc(OC)c2)c1C,0.01% (inactive)
6,Cn1c(=O)c2c(nc(NCCNC(=O)c3ccco3)n2Cc2ccccc2F)n(C)c1=O,-26.1% (inactive)
7,CC/C(O)=C1\C(=O)CC(C)(C)CC1=NCCc1nc2ccccc2[nH]1,25.2% (inactive)
8,CCOc1ccc(NC(=S)N2CCCCCC2)cc1,-2.25% (inactive)
9,COc1ccc(C2=NS(=O)(=O)N(C)C(C(=O)N3CCCCC3)=C2)cc1,14.7% (inactive)
10,N=C1C(c2nc3ccccc3s2)=C(O)CN1NC(=O)c1ccc([N+](=O)[O-])cc1,-3.9% (inactive)
11,COCOc1cc(O)c(C(=O)/C=C/c2ccc(OCOC)c(OCOC)c2)c(OCOC)c1,3.02% (inactive)
12,COc1ccc2nc(SCC(=O)Nc3c(C)cc(C)cc3C)[nH]c2c1,82.7% (active)
13,O=C(CN(C(=O)c1csnn1)c1cccc(Cl)c1)NC1CCCC1,-16.6% (inactive)
14,CCCN(CCC)C(=O)C1c2ccccc2Oc2ccccc21,-1.09% (inactive)
15,CCOC(=O)c1cnc(-n2nc(C)cc2C)nc1NNc1cc(C)nc(-c2ccccc2)n1,80% (active)
16,CC(=O)N1CCCc2cc(S(=O)(=O)N3CCCC(C(=O)NCc4ccc(Cl)cc4)C3)ccc21 (centres undefined),27% (inactive)
17,Cc1ccc(O)c(NC(=S)NC(=O)COc2ccc(Br)cc2)c1,-1.7% (inactive)
18,Cc1ccsc1C(=O)OCC(=O)Nc1cccc(F)c1,-43.7% (inactive)
19,O=S(=O)(Nc1cc(S(=O)(=O)N2CCOCC2)ccc1N1CCCC1)c1cccs1,5.7% (inactive)
20,O=C(Nc1cc2c3c(c1)C1CCCC1CN3CC1CCCC21)c1ccc([N+](=O)[O-])cc1 (centres undefined),72.5% (active)
21,CCN(CC(=O)Nc1cc(Cl)ccc1C)C(=O)CSCc1ccc(C)cc1,62.8% (active)
22,COc1ccc(S(=O)(=O)Nc2ccccc2C(=O)N2CCCC2)cc1C,-10.7% (inactive)
23,CCOC(=O)c1c(C)nn(-c2ncccc2NC(=O)CCC(=O)O)c1C,1.77% (inactive)
24,CCOP1(=O)C=C(C(C)(C)C)OC1c1ccc(F)cc1 (centres undefined),8.49% (inactive)

row,Compound,inhibition
1,Cc1ccc(-c2nc(CSCC(=O)NC3CCN(Cc4ccccc4)CC3)c(C)o2)cc1,67.4% (active)
2,O=C(NCCCN1CCCC1=O)C(=O)NCC1OCCN1S(=O)(=O)c1ccc(Br)cc1 (centres undefined),9.53% (inactive)
3,O=C(Cn1nnc(-c2ccccc2)n1)NC(=O)NC1CCCC1,0.46% (inactive)
4,O=C(CCS(=O)(=O)c1cccc2nonc12)NCCc1ccccc1Cl,4.43% (inactive)
5,CCNc1nc(SCCOc2ccccc2)nc(N(C)C)n1,17.6% (inactive)
6,Cc1ccccc1N1CCN(CC(=O)NCc2ccc(Cl)cc2)CC1,6.04% (inactive)
7,CCc1nnc(NC(=O)CCN(c2ccc(C)cc2)S(=O)(=O)c2ccccc2)s1,-7.2% (inactive)
8,Cc1ccc(C(CC(=O)O)NC(=O)c2ccc(S(=O)(=O)N3CCCC3)cc2)cc1 (centres undefined),-3.63% (inactive)
9,O=C(OC12CC3CC(CC(C3)C1)C2)c1ccc(NCc2cc(O)ccc2O)cc1,70.4% (active)
10,CCOC(=O)N(Cc1ccccc1)C1CC1,0.91% (inactive)
11,NC(=O)C1=C[C@@H](c2ccc3c(c2)OCO3)C[C@@H](OCCCCO)O1,-4.81% (inactive)
12,COc1ccc(C(=O)N2CCCC(C(=O)c3ccccc3OC)C2)cc1OC (centres undefined),-11.7% (inactive)
13,Cc1cc(=O)oc2cc(OCC(=O)N3CCN(c4ccc(F)cc4)CC3)c(Cl)cc12,6.77% (inactive)
14,COc1ccc(Cc2nnc(N/N=C/c3ccccc3O)[nH]c2=O)cc1OC,88.1% (active)
15,Clc1ccc(C[n+]2cc(-c3ccccc3)n3c2CCC3)cc1,49.7% (inactive)
16,C=CCSc1nc2c(c(=O)[nH]1)C(C(C)C)C(C#N)=C(N)O2 (centres undefined),-7.54% (inactive)
17,O=C1/C(=C\c2ccc([N+](=O)[O-])cc2)CS(=O)(=O)C/C1=C/c1ccc([N+](=O)[O-])cc1,65.4% (active)
18,COc1ccccc1CN1CCN(C(c2ccccc2)c2ccccc2)CC1,25.4% (inactive)
19,COc1ccc(CNc2c(CO)cnc3c2cnn3C)cc1,25.4% (inactive)
20,COc1cccc(OCc2cc(C(=O)N3CCN(C(=O)c4ccco4)CC3)no2)c1,-5.15% (inactive)
21,COc1ccc(NC(=O)CNC(=O)Cn2ccc3ccccc3c2=O)c(OC)c1,-0.61% (inactive)
22,CCn1c(/C=C/c2ccc([N+](=O)[O-])o2)nc2ccccc2c1=O,80% (active)
23,Cc1ccc(S(=O)(=O)N(C)C)cc1NC(=O)C1Cc2ccccc2CN1C(=O)c1ccco1 (centres undefined),-7.42% (inactive)
24,Cc1cc(C(=O)NCCc2ccc(Cl)cc2)n(-c2ccccc2)n1,-16.3% (inactive)

row,Compound,inhibition
1,C=CCOc1nc2c(c(=O)n(C)c(=O)n2C)n1Cc1ccc(Cl)cc1Cl,62% (active)
2,N#CC(C#N)=CN=c1ccn(Cc2ccc(Cl)cc2Cl)cc1,57.1% (active)
3,CC(C)c1ccc(/C=C/C(=O)NCCCN2CCOCC2)cc1,-8.47% (inactive)
4,Fc1ccc2[nH]c3c(N4CCN(Cc5ccc6c(c5)OCO6)CC4)ncnc3c2c1,-4.16% (inactive)
5,COc1cccc2cc(C(=O)N(C)C)c(=O)oc12,-0.51% (inactive)
6,O=C(O)CCCCCCCCc1cn(CN2C(=O)c3ccccc3C2=O)nn1,-12.6% (inactive)
7,Cc1cc(C(=O)NC2CC(C)(C)Cc3c2cnn3-c2ccccc2)n[nH]1 (centres undefined),7.64% (inactive)
8,COc1ccc(C(=O)OCC(=O)NCC2CCCO2)cc1[N+](=O)[O-] (centres undefined),-0.12% (inactive)
9,C=CCn1c(C)cc(C2=NNC(=NCC)SC2)c1C,93% (active)
10,CC(=O)Nc1ccc(S(=O)(=O)N2CCN(C(=O)c3ccccc3F)CC2)cc1,4.91% (inactive)
11,O=S(=O)(Nc1ccc2nc(N3CCOCC3)sc2c1)c1ccccc1,-64.9% (inactive)
12,CCOc1cccc(/C=N/N2C(=O)CSC2=S)c1O,-1.42% (inactive)
13,COc1ccc(/C(C)=N\NC(=O)c2ccc(-c3ccccc3)cc2)c(F)c1,2.32% (inactive)
14,COC(=O)CC(CC(=O)OC)n1cccc1,6.12% (inactive)
15,Oc1ccc(/C=N/Nc2ccc(C(F)(F)F)cn2)cc1O,75.1% (active)
16,CC(C)(C)OC(=O)N(Cc1ccccc1)Cc1ccc(OCc2cccc(NC(=O)c3ccccc3)c2)cc1,1.99% (inactive)
17,Cc1ccc(CN(CC(=O)NC2CCCCC2)C(=O)c2csnn2)cc1,-19.5% (inactive)
18,COc1ccc(C(=O)Nc2ccnn2C2CCN(Cc3ccncc3)CC2)cc1,-4.23% (inactive)
19,COc1ccc(Cl)cc1S(=O)(=O)N1CCN(CC(=O)C(C)(C)C)CC1,-2.82% (inactive)
20,CC(=O)OCCC(C)C,57.4% (active)
21,CCCCNCCS(=O)(=O)NCc1ccccc1,-0.46% (inactive)
22,CCC1=[N+]([O-])C(C)(/C(C)=N\O)N(O)C1(C)C (centres undefined),17.9% (inactive)
